Measured values published in PubChem BioAssay (EPA / NIEHS).
The source made the active and inactive calls. How the source made its calls: active means hit-call score of the fitted dose curve at least 0.9, where 1 is the maximum; inactive means score below 0.9.

Assay: CCTE_Padilla_ZF_Score.Swim_bladder: CCTE's 144 Hour Post-fertilization zebrafish Assay Score for Swim Bladder Malformation, Padilla Lab (AID 2284408)
Method: CCTE_Padilla_ZF_Phenotype_Score is a whole embryo, multiplexed assay using zebrafish ova exposed for 144 hours post fertilization on a 96-well plate.CCTE_Padilla_ZF_Score.Swim_bladder is one of one assay component(s) measured or calculated from the CCTE_Padilla_ZF_Phenotype_Score assay. It is designed to make measurements of zebrafish development as detected with brightfield microscopy of developing zebrafish embryos.Data from the assay component CCTE_Padilla_ZF_Score.Swim_bladder was analyzed into 1 assay endpoints. This assay endpoint, CCTE_Padilla_ZF_Score.Swim_bladder, was analyzed in the positive analysis fitting direction relative to DMSO as the negative control and baseline of activity. Using a type of viability reporter, gain-of-signal activity can be used to understand changes in developmentals as they relate to the whole embryo. To generalize the intended target to other relatable targets, this assay endpoint is annotated to the zebrafish development intended target family, where the subfamily is swim bladder morphogenesis.
Zebrafish husbandry: Wild type adult zebrafish (Danio rerio; undefined outbred stock obtained from Aquatic Research Organisms, Hampton, NH, 03842) were housed in an AAALAC-approved animal facility at 28C with a 14:10 h light: dark cycle (lights on at 08:30 h). Adult fish (2-3 females per male; density = 15-20 adults per tank) were kept in one of several 9-liter (L) flow-through colony tanks (Aquaneering Inc., San Diego, CA). All adults in a colony tank were placed in a 2 L (static) breeding tank (Aquatic Habitats, Apopka, FL) one hour prior to light onset. Typically, adults from two to three colony tanks were mated on the same day. Two hours after light onset the adults were returned to the colony tank. All embryos were gathered from each breeder tank, pooled, and placed in a 28C water bath for 2 h, followed by two washes with 0.06% bleach (v/v) in 10% Hanks' Balanced Salt Solution (13.7 mM NaCl 0.54 mM KCl, 25 uM Na2HPO4, 130 uM CaCl2 100 um MgSO4 and 420 um NaHCO3,), hereafter referred to as Hanks' solution, for 5 min in order to remove any residual bacteria or fungi. Immediately following washing, the embryos were examined, and healthy embryos were separated from dead or unfertilized eggs and moved into fresh Hanks'. Chemical exposures: Zebrafish embryos were exposed in 96-well plates. Between 6- and 8-hours post fertilization (hpf), healthy embryos (with chorions) were transferred, one embryo per well, into 96 well (0.5 mL) microtiter plates (Cell Culture-Treated, Flat-Bottom Microplate 96 well [Corning Costar, Kennebunk, ME; Cat 09-761-145]) filled with 200 uL of Hanks' solution. A random number generator was used to assign the order in which the rows of embryos were plated in 96 well plates each week. After plating, the embryos were dosed with 0.8 uL of the chemical dosing solution then immediately sealed with AlumaSeal II (Excel Scientific Inc, Victorville, CA) to prevent volatilization of the chemicals, and then placed in a leakproof secondary container. These containers were placed in an incubator maintained on a 14:10 h light: dark cycle at 26C for rearing. On 5 dpf, live larvae were gently moved out of the plate with test chemicals and into a new 96 well mesh plate (Millipore Corp., Bedford, MA) with just the Hanks' solution. Once within the mesh well plate, the animals were rinsed with 400 uL of fresh Hanks' three times, and then the plates were covered with a non-adhesive material (Microseal A, BioRad, Hercules, CA), plate lid added, and then plate sides wrapped in Parafilm (PM992, Bermis Company, Neenah, WI), and returned to the incubator. […]
For O=CC(F)(F)C(F)(F)C(F)(F)F, the outcome was “inactive”.
For OCC(F)(F)C(F)(F)C(F)(F)C(F)(F)C(F)(F)C(F)(F)C(F)(F)C(F)(F)C(F)(F)C(F)(F)C(F)(F)F, the outcome was “inactive”.
With FC(F)(F)N1C(F)(F)C(F)(F)OC(F)(F)C1(F)F the outcome was “inactive”.
In the case of O=P(O)(O)CCC(F)(F)C(F)(F)C(F)(F)C(F)(F)C(F)(F)C(F)(F)C(F)(F)C(F)(F)F, the AC50 is reported as 10 µM (active).
For FCOC(C(F)(F)F)C(F)(F)F, the outcome was “inactive”.
For C=CC(=O)OCCC(F)(F)C(F)(F)C(F)(F)C(F)(F)C(F)(F)C(F)(F)C(F)(F)C(F)(F)F, the outcome was “inactive”.
In the case of FC1(F)C=CC(F)(F)C1(F)F, the outcome is reported as “inactive”.
For O=C(O)CCC(F)(F)C(F)(F)C(F)(F)C(F)(F)C(F)(F)C(F)(F)F, the AC50 was 10.4 µM (active).
In the case of O=C(CC(=O)C(F)(F)C(F)(F)C(F)(F)F)c1cccs1, the AC50 is reported as 2.41 µM (active).
For O=C(O)C(F)(F)OC(F)(F)C(F)(F)OC(F)(F)C(F)(F)OC(F)(F)C(F)(F)C(F)(F)C(F)(F)F, the AC50 was 3.2 µM (active).
In the case of C=CC(F)(F)C(F)(F)C(F)(F)C(F)(F)F, the outcome is reported as “inactive”.
For O=C(OC(=O)C(F)(F)C(F)(F)F)C(F)(F)C(F)(F)F, the outcome was “inactive”.
With O=CC(F)(F)C(F)(F)C(F)(F)C(F)F the outcome was “inactive”.
In the case of FC(OC(F)(F)C(F)(F)C(F)(F)F)C(F)(F)F (centres undefined), the outcome is reported as “inactive”.
With O=P(O)(O)CCC(F)(F)C(F)(F)C(F)(F)C(F)(F)C(F)(F)C(F)(F)F the outcome was “inactive”.
With FC(F)=C(F)C(F)(F)C(F)(F)C(F)(F)C(F)F the outcome was “inactive”.
In the case of COC(=O)C(F)(F)C(F)(F)C(F)(F)C(F)(F)C(F)(F)F, the outcome is reported as “inactive”.
For CN(CCO)S(=O)(=O)C(F)(F)C(F)(F)C(F)(F)C(F)(F)C(F)(F)C(F)(F)C(F)(F)C(F)(F)F, the outcome was “inactive”.
In the case of FC(F)(F)C1(F)C(F)(F)C(F)(F)C(F)(F)C(F)(C(F)(F)F)C1(F)F (centres undefined), the outcome is reported as “inactive”.
In the case of O=C(F)C(F)(F)C(F)(F)C(F)(F)C(=O)F, the outcome is reported as “inactive”.
With NC(C(F)(F)F)C(F)(F)F the outcome was “inactive”.
With O=C(O)CCC(F)(F)C(F)(F)C(F)(F)C(F)(F)C(F)(F)F the AC50 was 10.9 µM (active).
For FC(F)(F)C1(F)C(F)(F)C(F)(F)C(F)(F)C1(F)F, the outcome was “inactive”.
For O=C1OC(=O)C(F)(F)C1(F)F, the outcome was “inactive”.
